The source of these data is PubChem BioAssay (EPA / NIEHS).

Where “and” joins values, the source holds several entries; their conditions need not be identical. Equal entries are not always repeated. More than one record can exist for a structure, and the calls need not agree. Calls of active or inactive are those of the source. How the source made its calls: active means hit-call score of the fitted dose curve at least 0.9, where 1 is the maximum; inactive means score below 0.9.

A short description of experiment [1]: APR_HepG2_NuclearSize_72hr: Apredica 72-hour HepG2 Assay for Nuclear Size (AID 2282925). To be noted: high-content imaging, actives raise or lower the signal. In a few lines:
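HepG2 cells dosed 72 h at 0.39–200 uM (10 concentrations, duplicate) in 0.5% v/v DMSO final. Fixed, Hoechst 33342-stained nuclei imaged; nuclear diameter measured by automated image analysis. Bidirectional fit versus DMSO.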

Experiment [2] can be described thus: ATG_CRE_CIS: Attagene CIS-FACTORIAL HepG2 Assay for human cAMP Responsive Element (CRE) binding protein 3 (AID 2282926). As to conditions: HepG2 CRE cis-reporter, Attagene multiplexed mRNA; actives raise or lower the signal. In a few lines:
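Endogenous CRE-binding activity in HepG2 is reported through a cis-regulated transfected reporter. Following a day of exposure, mRNA levels are determined by reverse transcription PCR and fluorescent fragment analysis; fits run in both directions versus DMSO.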

Experiment [3] has as its target CCAAT/enhancer-binding protein beta (Homo sapiens) (UniProt P17676). Description: ATG_C_EBP_CIS: Attagene CIS-FACTORIAL HepG2 Assay for human CCAAT/Enhancer Binding Protein (C/EBP) beta (AID 2282927). To be noted: HepG2 Attagene cis-factorial transcription factor reporter; actives raise or lower the signal. In a few lines:
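HepG2, transient MRTU transfection, 24 h treatment. RT-PCR plus CE fluorescence; DMSO negative control, bidirectional fit.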

Experiment [4] can be described thus: ATG_CMV_CIS: Attagene CIS-FACTORIAL HepG2 Assay for human CMV (Internal Marker) (AID 2282928).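 Further: endpoint acts as a background internal control marker rather than a target.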 As to conditions: HepG2 CMV promoter reporter, transcription factor profiling; actives raise or lower the signal. In a few lines:
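HepG2 cells transiently transfected with multiple cis-regulated reporter units; 24 h compound exposure. Reporter mRNA quantified by RT-PCR, 6-FAM primer-extension labeling, HpaI digestion and capillary electrophoresis; bidirectional fitting against DMSO baseline.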

A short description of experiment [5]: ATG_DR4_LXR_CIS: Attagene CIS-FACTORIAL HepG2 Assay for human Liver X Receptor (LXR), DR4 submotif (AID 2282929). To be noted: HepG2 Attagene DR4 cis-reporter, mRNA transcription; actives raise or lower the signal. In a few lines:
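Readout: reporter transcript fluorescence after RT-PCR and capillary electrophoresis, fitted bidirectionally against DMSO controls. Human HepG2 liver cells carried transiently transfected multiplexed reporter constructs; endogenous transcription factor activity measured 24 h post-dosing.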

Experiment [6] concerns the target Aryl hydrocarbon receptor (Homo sapiens) (UniProt P35869). Description: ATG_Ahr_CIS: Attagene CIS-FACTORIAL HepG2 Assay for human Aryl Hydrocarbon Receptor (Ahr) (AID 2282930). As to conditions: HepG2 AhR cis-factorial reporter transcription; actives raise or lower the signal. In a few lines: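 Endogenous factor activity is tracked through cis-promoter reporter units transfected into HepG2 cells. Transcript levels at 24 h are read by fluorescent RT-PCR and capillary electrophoresis, with activity in either direction scored relative to DMSO.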

A short description of experiment [7]: ATG_AP_2_CIS: Attagene CIS-FACTORIAL HepG2 Assay for human Activator Protein 2 (AP-2) (AID 2282932). As to conditions: HepG2 AP-2 cis-reporter, Attagene transcription factor profiling; actives raise or lower the signal. The method in brief: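 Multiplexed mRNA reporter assay in HepG2: cis-regulated units report endogenous factor activity after 24 h treatment. Fluorescence from capillary electrophoresis of RT-PCR products gives the signal, with DMSO as baseline.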

The nature of experiment [8]: ATG_BRE_CIS: Attagene CIS-FACTORIAL HepG2 Assay for human Bone Morphogenetic Protein (BMP) Response Element (BRE) (AID 2282933). As to conditions: HepG2 BMP response element reporter, Attagene transcription factor profiling; actives raise or lower the signal. The method in brief: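 HepG2 cells transiently transfected with multiplexed cis-element reporter units were dosed with chemical for 24 h. Reporter mRNA was measured by RT-PCR with fluorescent labelling, HpaI digestion and capillary electrophoresis; bidirectional fitting relative to DMSO.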

For experiment [9], the target named is Transcription factor E2F1 (Homo sapiens) (UniProt Q01094). In words: ATG_E2F_CIS: Attagene CIS-FACTORIAL HepG2 Assay for human E2F Transcription Factor 1 (AID 2282935). As to conditions: HepG2 Attagene cis-reporter, E2F reporter RNA transcripts; actives raise or lower the signal. In a few lines:
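Measures reporter transcript levels via RT-PCR with capillary electrophoresis detection in HepG2 cells harboring cis-regulated reporter units; 24 h post-dose; bidirectional curve fitting with DMSO as baseline.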

Experiment [10] can be described thus: ATG_E_Box_CIS: Attagene CIS-FACTORIAL HepG2 Assay for human Enhancer Box (E-box) (AID 2282936). As to conditions: HepG2 E-box cis-reporter transcription, actives raise or lower the signal. In a few lines:
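First, HepG2 cells receive multiple cis-regulated reporter constructs by transient transfection. Next, chemicals are applied for 24 h. Finally, reporter mRNA is quantified via RT-PCR and capillary electrophoresis, with DMSO as baseline.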

Experiment [11] is described as follows: ATG_M_61_CIS: Attagene CIS-FACTORIAL HepG2 Assay for M61 Transcription Factor (Internal Marker) (AID 2282937). To be noted: HepG2 Attagene CIS-FACTORIAL M61 internal marker reporter; actives raise or lower the signal. In a few lines: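 Readout: fluorescent reporter mRNA fragments resolved by capillary electrophoresis after RT-PCR. Transiently transfected human HepG2 cells carried MRTU constructs reporting endogenous TF activity; 24 h chemical exposure; gain or loss of signal fitted relative to DMSO.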

Experiment [12] in a line: ATG_M_19_CIS: Attagene CIS-FACTORIAL HepG2 Assay for M19 Transcription Factor (Internal Marker) (AID 2282939). As to conditions: HepG2 Attagene CIS-FACTORIAL M19 internal marker reporter; actives raise or lower the signal. In a few lines:
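HepG2 cells transiently transfected with cis-regulated multiple reporter transcription units were dosed for 24 h; reporter mRNA was quantified by RT-PCR, 6-FAM primer-extension labelling, HpaI digestion and capillary electrophoresis, with bidirectional fitting against DMSO baseline.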

Experiment [13] is described as follows: ATG_ERE_CIS: Attagene CIS-FACTORIAL HepG2 Assay for Estrogen Response Element (ERE) (AID 2282940). As to conditions: HepG2 ERE cis-reporter, Attagene RNA transcript; actives raise or lower the signal. In a few lines: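 HepG2 cells transiently transfected with cis-promoter-driven multiplexed reporter transcription units report endogenous TF activity. After 24 h compound exposure, reporter mRNA is quantified by RT-PCR with capillary electrophoresis fluorescence; bidirectional fitting versus DMSO baseline.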

Experiment [14] in a line: ATG_Ets_CIS: Attagene CIS-FACTORIAL HepG2 Assay for human Erythroblast Transformation Specific (ETS) (AID 2282941). To be noted: HepG2 ETS cis-reporter transcription, actives raise or lower the signal. The method in brief: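 HepG2 cells transiently transfected with cis-promoter reporter transcription units were dosed for 24 h; reporter mRNA was measured by RT-PCR, 6-FAM primer extension, HpaI digestion and capillary electrophoresis, with bidirectional fitting against DMSO baseline.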

Experiment [15] has as its target Hepatocyte nuclear factor 3-beta (Homo sapiens) (UniProt Q9Y261). In words: ATG_FoxA2_CIS: Attagene CIS-FACTORIAL HepG2 Assay for human Forkhead box A2 (FOXA2) (AID 2282942). To be noted: HepG2 cis-reporter transcription factor activity, 24 h; actives raise or lower the signal. In a few lines: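 Readout: fluorescent reporter transcripts resolved by capillary electrophoresis after RT-PCR. Transiently transfected HepG2, 24 h compound exposure, endogenous TF activity at cis promoter elements. Gain or loss of signal fitted relative to DMSO.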

A short description of experiment [16]: ATG_FoxO_CIS: Attagene CIS-FACTORIAL HepG2 Assay for human Forkhead box O (FoxO) (AID 2282943). To be noted: HepG2 Attagene cis-reporter, FoxO element, mRNA; actives raise or lower the signal. In a few lines: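 Transfected HepG2 reporter cells exposed to test chemical for 24 h; reporter RNA measured by reverse transcription, PCR and fluorescent capillary electrophoresis; curves fitted for increases and decreases against DMSO.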

The nature of experiment [17]: ATG_GATA_CIS: Attagene CIS-FACTORIAL HepG2 Assay for human GATA Binding Protein (AID 2282944). As to conditions: HepG2 GATA cis-element reporter, Attagene multiplex mRNA; actives raise or lower the signal. In a few lines: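 HepG2 cells transiently transfected with multiplexed cis-element reporter units reflecting endogenous transcription factor activity; reporter mRNA measured after 24 h dosing by RT-PCR, 6-FAM labeling, HpaI digestion and capillary electrophoresis. Bidirectional fitting versus DMSO baseline.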

Experiment [18] in a line: ATG_AP_1_CIS: Attagene CIS-FACTORIAL HepG2 Assay for human Activator Protein 1 (AP-1) (AID 2282931). To be noted: HepG2 Attagene cis-factorial AP-1 reporter mRNA; actives raise or lower the signal. In a few lines:
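Reporter transcripts were measured 24 h after dosing by RT-PCR and capillary electrophoresis of fluorescent fragments. Cells: HepG2 carrying transfected cis-regulated reporter constructs reading endogenous factor activity. Gain or loss fitted against DMSO.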

Experiment [19] concerns the target Retinoic acid receptor alpha (Homo sapiens) (UniProt P10276). Description: ATG_DR5_RAR_CIS: Attagene CIS-FACTORIAL HepG2 Assay for human Retinoic Acid Receptor Alpha (RARE), DR5 submotif (AID 2282934). As to conditions: HepG2 Attagene cis-factorial RARE DR5 reporter, mRNA; actives raise or lower the signal. In a few lines:
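After 24 h of chemical exposure, transiently transfected HepG2 cells were lysed for total RNA; the DR5-regulated reporter transcript was quantified via RT-PCR and capillary electrophoresis, with activity fitted bidirectionally against DMSO.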

A short description of experiment [20]: ATG_EGR_CIS: Attagene CIS-FACTORIAL HepG2 Assay for human Early Growth Response 1 (EGR1) (AID 2282938). To be noted: HepG2 Attagene CIS-FACTORIAL EGR reporter mRNA; actives raise or lower the signal. The method in brief:
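Read-out: fluorescent reporter-mRNA fragments resolved by capillary electrophoresis after RT-PCR, 24 h post-dose in transiently transfected HepG2. Endogenous transcription-factor activity reported via cis-element-regulated reporter units; gain or loss fitted relative to DMSO.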

Sequence of Aryl hydrocarbon receptor (Homo sapiens) (P35869 whole entry, looked up): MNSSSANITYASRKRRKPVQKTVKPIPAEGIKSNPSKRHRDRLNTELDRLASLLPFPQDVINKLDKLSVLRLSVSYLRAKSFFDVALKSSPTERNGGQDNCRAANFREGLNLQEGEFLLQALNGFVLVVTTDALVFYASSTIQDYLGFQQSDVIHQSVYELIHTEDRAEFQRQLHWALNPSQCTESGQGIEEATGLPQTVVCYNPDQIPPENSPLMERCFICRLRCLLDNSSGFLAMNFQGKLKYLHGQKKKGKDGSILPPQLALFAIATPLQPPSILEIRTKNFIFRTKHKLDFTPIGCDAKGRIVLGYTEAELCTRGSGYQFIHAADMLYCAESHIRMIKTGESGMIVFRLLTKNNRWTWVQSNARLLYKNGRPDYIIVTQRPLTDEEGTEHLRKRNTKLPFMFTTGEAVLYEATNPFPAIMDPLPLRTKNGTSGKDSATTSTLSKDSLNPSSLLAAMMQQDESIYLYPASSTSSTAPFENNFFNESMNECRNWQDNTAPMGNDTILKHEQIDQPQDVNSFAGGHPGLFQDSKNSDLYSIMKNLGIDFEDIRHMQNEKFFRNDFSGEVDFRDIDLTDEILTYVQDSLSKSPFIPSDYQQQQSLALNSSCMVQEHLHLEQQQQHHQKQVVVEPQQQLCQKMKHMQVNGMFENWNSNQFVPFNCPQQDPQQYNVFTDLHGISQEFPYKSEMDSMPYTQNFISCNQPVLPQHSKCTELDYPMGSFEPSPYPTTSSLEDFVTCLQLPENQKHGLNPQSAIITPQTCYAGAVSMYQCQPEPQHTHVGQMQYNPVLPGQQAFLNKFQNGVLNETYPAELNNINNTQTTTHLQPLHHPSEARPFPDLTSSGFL
Sequence of Hepatocyte nuclear factor 3-beta (Homo sapiens) (Q9Y261 whole entry, looked up): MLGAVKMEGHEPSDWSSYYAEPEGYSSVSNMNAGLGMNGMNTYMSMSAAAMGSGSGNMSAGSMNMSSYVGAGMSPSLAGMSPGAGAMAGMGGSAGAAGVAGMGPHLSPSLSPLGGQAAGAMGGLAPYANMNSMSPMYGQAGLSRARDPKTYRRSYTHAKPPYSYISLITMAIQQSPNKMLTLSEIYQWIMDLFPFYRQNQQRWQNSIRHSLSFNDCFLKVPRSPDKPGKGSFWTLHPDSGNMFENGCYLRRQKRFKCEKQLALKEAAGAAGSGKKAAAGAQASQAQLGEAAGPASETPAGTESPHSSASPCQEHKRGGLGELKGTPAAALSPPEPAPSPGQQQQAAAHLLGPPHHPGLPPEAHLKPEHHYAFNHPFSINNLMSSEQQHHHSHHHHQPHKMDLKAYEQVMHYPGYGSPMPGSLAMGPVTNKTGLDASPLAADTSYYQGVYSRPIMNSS
Sequence of Retinoic acid receptor alpha (Homo sapiens) (P10276 whole entry, looked up): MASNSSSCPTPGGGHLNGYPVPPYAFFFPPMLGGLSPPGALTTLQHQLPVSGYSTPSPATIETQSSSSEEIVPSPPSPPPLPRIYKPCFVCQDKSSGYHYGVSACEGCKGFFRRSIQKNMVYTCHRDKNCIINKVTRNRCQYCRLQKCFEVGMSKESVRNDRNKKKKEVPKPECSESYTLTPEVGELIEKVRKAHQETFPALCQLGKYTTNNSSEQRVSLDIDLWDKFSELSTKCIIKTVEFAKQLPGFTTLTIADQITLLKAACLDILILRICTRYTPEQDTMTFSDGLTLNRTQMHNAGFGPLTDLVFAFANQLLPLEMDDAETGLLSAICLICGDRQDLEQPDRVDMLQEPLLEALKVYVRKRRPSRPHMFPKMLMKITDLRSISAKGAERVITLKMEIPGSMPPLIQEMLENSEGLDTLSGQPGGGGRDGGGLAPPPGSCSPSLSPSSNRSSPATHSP
Sequence of Transcription factor E2F1 (Homo sapiens) (Q01094 whole entry, looked up): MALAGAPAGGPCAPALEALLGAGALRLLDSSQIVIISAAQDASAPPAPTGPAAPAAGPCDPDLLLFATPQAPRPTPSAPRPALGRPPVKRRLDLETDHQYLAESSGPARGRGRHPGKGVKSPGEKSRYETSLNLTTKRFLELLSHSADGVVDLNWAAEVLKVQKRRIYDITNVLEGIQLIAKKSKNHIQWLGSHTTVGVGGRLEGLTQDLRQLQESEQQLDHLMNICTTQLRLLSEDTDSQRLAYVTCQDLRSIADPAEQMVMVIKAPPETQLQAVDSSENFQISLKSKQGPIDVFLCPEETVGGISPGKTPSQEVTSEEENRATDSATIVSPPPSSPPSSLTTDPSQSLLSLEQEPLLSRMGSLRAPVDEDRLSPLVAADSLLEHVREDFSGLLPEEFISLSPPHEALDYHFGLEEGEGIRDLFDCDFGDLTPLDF
Sequence of CCAAT/enhancer-binding protein beta (Homo sapiens) (P17676 whole entry, looked up): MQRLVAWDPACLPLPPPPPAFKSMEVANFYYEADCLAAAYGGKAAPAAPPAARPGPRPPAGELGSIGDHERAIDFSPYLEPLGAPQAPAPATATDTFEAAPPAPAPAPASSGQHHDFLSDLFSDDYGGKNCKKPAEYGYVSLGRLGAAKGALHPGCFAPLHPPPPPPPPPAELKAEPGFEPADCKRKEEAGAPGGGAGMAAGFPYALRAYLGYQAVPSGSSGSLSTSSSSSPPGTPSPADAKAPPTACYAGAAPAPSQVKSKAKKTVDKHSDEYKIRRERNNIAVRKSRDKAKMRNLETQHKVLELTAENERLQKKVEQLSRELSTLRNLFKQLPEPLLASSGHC

Regarding `CC(=O)S[C@@H]1CC2=CC(=O)CC[C@]2(C)[C@H]2CC[C@@]3(C)[C@@H](CC[C@@]34CCC(=O)O4)[C@H]12`, the result in [1], in experiment [2], in experiment [3], in experiment [4], in experiment [5] and in experiment [6] was inactive. The outcome in experiment [7], in [8], in experiment [9], in [10], in experiment [11] and in experiment [12] was inactive. The compound was called inactive in experiment [13], in [14], in experiment [15], in experiment [16] and in experiment [17]. For the same compound, the half-maximal activity concentration (AC50) (as a rule, the concentration at which the activity in the assay is half-maximal) in [2] was 25.5 µM (active) and 17.9 µM (active) and 3.75 µM (active); in experiment [4], 26.1 µM (active) and 3.77 µM (active) and 12.1 µM (active); in experiment [5] it was 10.6 µM (active) and 12.5 µM (active) and 11.8 µM (active); in experiment [8], 70.9 µM (active) and 152 µM (active); in experiment [10], 7.33 µM (active) and 26.6 µM (active) and 18.4 µM (active); in experiment [14] it was 100 µM (active).

Regarding `c1ccc2[nH]c(-c3cscn3)nc2c1`, the outcome in [1], in experiment [2], in experiment [3], in experiment [4], in [5] and in [18] was inactive. The outcome in experiment [7], in experiment [8], in experiment [19], in [9], in experiment [10] and in experiment [11] was inactive. Further, the call in experiment [20], in experiment [12], in [13], in experiment [14], in experiment [15] and in [16] was inactive. The call in experiment [17] was inactive. In addition, the AC50 in [5] is 32.1 µM (active).

For the compound `CCCCCOC(=O)COc1cc(N2C(=O)C3=C(CCCC3)C2=O)c(F)cc1Cl`, the result in [1], in experiment [2], in experiment [3], in [4], in experiment [6] and in experiment [18] was inactive. The result in experiment [7], in experiment [8], in experiment [19], in [9], in experiment [11] and in experiment [20] was inactive. In addition, the call in [12], in [13], in [14], in experiment [15] and in experiment [16] was inactive. Moreover, the AC50 in [5] was 32.6 µM (active); in experiment [10] it was 50 µM (active).
